# In PubChem BioAssay AID1845226 (National Center for Advancing Translational Sciences (NCATS), 2023):
# Inconclusive results are not listed. The source made the active and inactive calls. Calls come from the whole dose curve; as a rule, active = well fitted inhibition curve with a large enough effect; inconclusive = small, poorly fitted or top-dose-only effect; inactive = no such curve, though single readings can be large or run the other way.
# Assay: Confirmatory fluorescence-based thiol-reactive (MSTI) qHTS assay for identification of artifact compounds
# Settings: MSTI thiol-reactivity probe, 1 h; series mostly up to 39.2 µM
# Source text: PI: Alexander Tropsha Ph.D. UNC Eshelman School of Pharmacy University of North Carolina, Chapel Hill, North Carolina Hits from high-throughput screening (HTS) of chemical libraries are often false positives due to their interference with the assay detection technology. In response to this problem, we generated the largest publicly available library of chemical liabilities and developed a free webtool to predict HTS artifacts, both of which are described herein. More specifically, we generated, curated, and integrated HTS datasets for thiol reactivity, redox activity, and luciferase (firefly and nano) activity. Using these curated datasets, we developed and validated several Quantitative Structure-Interference Relationship (QSIR) models to predict nuisance behavior. […] These models were employed for virtual profiling of the National Center for Advancing Translational Science's (NCATS) in-house library, and 256 compounds for each assay were selected for the experimental validation of nuisance behavior. The BA for these external predictions ranged from 58 to 78% for compounds within the applicability domains of the models. […] The models developed in this study, along with aggregation models previously developed by our group (SCAM Detective) were implemented in "Liability Predictor," an online tool which may be used as part of chemical library design or for triaging HTS hits. Both the models and the curated datasets are publicly available at https://liability.mml.unc.edu/.
# PROTOCOL TABLE SEQUENCE No. (e.g., 1, 2, 3, etc.); PARAMETER (e.g., Cells, Incubation, Reagent, etc.); VALUE; DESCRIPTION. 1; Reagent; 4 uL; […]. 2; Compounds and control; 16 nL; Kalypsis pin tool (Wako USA) equipped with a 1536-well pin head. 3; Incubation; 1 hour. 4; Detection; Fluorescence, ViewLux microplate reader, 525 nm excitation, 598 nm emission. NOTES (numbers refer to Sequence numbers above) 1. Assays determining (E)-2-(4-mercaptostyryl)-1,3,3-trimethyl-3H-indol-1-ium (MSTI) reactivity were performed as previously described in the literature with modifications for the quick identification of compounds reacting with thiol. In brief, 4 uL of MSTI or positive control Acetyl-MSTI (final concentrations of 4 uM and 4 uM, respectively) in assay buffer (2% DMSO in 1X PBS pH 7.4) was dispensed into all wells of a 1536-well assay plate (solid-bottom black plate; Greiner Bio One, Monroe, NC). 2. A Wako Pin-tool (Wako Automation, Richmond, VA) was used to transfer 16 nL of compounds (consisting of 7-plates in qHTS format, final concentration range 18.3 nM to 114 uM) or control MLS001163887 (final concentration range 1.22 nM to 40 uM). 3. Plates were centrifuged (121xg, 15 seconds) and incubated for 1 hour at room temperature protected from light. 4. Samples were read for fluorescence (Ex/Em = 525(20)/598(25) nm) on a ViewLux CCD imager (PerkinElmer). Data were normalized to Acetyl-MSTI (0% activity) and MSTI (100% activity) and the resulting percent inhibition data were fitted to a 4-parameter Hill equation using NCATS in-house software.
row,Compound,outcome
1,CC1CCCC(O)CCCCCc2cc(O)cc(O)c2C(=O)O1 (configuration not stated),inactive
2,C[C@H]1CCCC(=O)CCC/C=C/c2cc(O)cc(O)c2C(=O)O1,inactive
3,COc1ccc2c3c1O[C@H]1[C@@H](O)C=C[C@H]4[C@@H](C2)NCC[C@@]341,inactive
4,c1ccc2sc(SNC3CCCCC3)nc2c1,inactive
5,COc1ccc2[nH]cc(CCNCc3ccc(Br)cc3)c2c1,inactive
6,O=c1ccc2cc(O[C@@H]3O[C@H](CO)[C@H](O)[C@H](O)[C@H]3O)c(O)cc2o1,inactive
7,CC[C@H]1[C@@H]2C[C@H]3[C@@H]4N(C)c5ccccc5[C@]45C[C@@H](C2[C@H]5O)N3[C@@H]1O (some centres not stated),inactive
